Activity (max response) and Potency data for 40 compounds are collected here from PubChem BioAssay (NCATS).

Where “and” joins values, the source holds several entries; their conditions need not be identical. Equal values may be shown once. Records with an inconclusive call do not appear. Unmarked numbers belong to inactive results. Calls of active or inactive are those of the source. Calls follow the shape of the dose curve; as a rule, active = well fitted cell-killing curve with a large enough effect; inconclusive = small, poorly fitted or top-dose-only effect; inactive = flat fitted curve, though single readings scatter.
% is scaled to controls: 0 for no effect and ±100 for the full control effect.

The nature of the test: Cellular viability qHTS for adrenocortical cancer (ACC) cell line SW-13 (AID 1963989). Also: nearly all actives have a fitted effect of over 65% in size.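 As to Activity (max response): cells grown in serum-free medium with ITS supplement.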 Particulars: SW-13 ACC cells viability, CellTiter-Glo, 48 h; activity (max response): active compounds read low. An excerpt: PI: Naris Nilubol, MD Surgical Oncology Program, National Cancer Institute (NCI) National Institute of Health (NIH), Bethesda, Maryland Adrenocortical cancer (ACC) is a rare malignancy with poor survival outcomes and few treatment options. Currently, mitotane is the only FDA-approved therapy for ACC. Although adjuvant radiation therapy is rarely utilized, it has the potential to improve survival in select cases. Through a quantitative high-throughput drug screen (qHTS), we identified auranofin (AF), a thioredoxin reductase (TXNRD) inhibitor, as a promising candidate drug. This study aims to evaluate whether AF can enhance the efficacy of radiation therapy in the treatment of ACC. Two human ACC cell lines, SW-13 and NCI-H295R, were screened using the National Center for Advancing Translational Sciences (NCATS) Pharmaceutical Collection (NPC) and the Mechanism Interrogation PlatE (MIPE) library (~4,991 compounds). CellTiter-Glo (Cat # G7570, Promega, Madison, WI) was utilized to measure cell viability. Described herein are the results of the corresponding viability assay.
PROTOCOL TABLE (as described by Inglese J, Shamu CE and Guy RK. 2007) SEQUENCE No. (e.g., 1, 2, 3, etc.); […] (e.g., Cells, Incubation, Reagent, etc.); VALUE; DESCRIPTION. 1; Cells; 5 uL; white, solid-bottom, 1536-well tissue-culture treated plates. 2; Time; overnight culture at 37C with 5% CO2. 3; Compounds and control; 23 nL; Kalypsis pin tool (Wako USA) equipped with a 1536-well pin head to transfer to the assay plates. 4; Time; 48 hours; 37C with 5% CO2. 5; Reagent; 4 uL; CellTiter-Glo luminescent substrate mix. 6; Time; 20 min at room temperature. 7; Detection; Luminescence; ViewLux plate reader NOTES (numbers refer to Sequence numbers above) 1. SW13 cells were harvested from a T175 flask and resuspended in ITS-supplemented DMEM serum-free medium at a concentration of 300 000 cells/mL. Then 5 uL of resuspended cells were dispensed into each well of white, solid-bottom, 1536-well tissue-culture-treated plates using a multidrop combi dispenser. The plates were covered with stainless steel gasket lids. 2-3. The plates were cultured overnight at 37C with 5% CO2. Twenty-three nL of compounds (eight selected concentrations from the NPC / MIPE) or positive control (10 mM stock of bortezomib) in DMSO was transferred to each well of the assay plate using a pin tool (Kalypsys, San Diego, CA, USA). The final concentration of the compounds in the 5 uL assay volume ranged from 0.5 nM to 46 uM. 4-6. After 48 hours of incubation at 37C and 5% CO2, 4 uL of CellTilter-Glo luminescent substrate mix (Promega, Madison, WI, USA) was added to each well. Then the plates were incubated for 20 minutes at room temperature. 7. After incubation, luminescence was measured using a ViewLux plate reader (PerkinElmer, Waltham, MA, USA) with a clear filter was used to measure the number of metabolically competent cells. To determine compound activity in the qHTS assay, the titration-response data for each sample was plotted and modeled by a four-parameter logistic fit yielding IC50 and efficacy (maximal response) values. […] REFERENCES: Inglese J, Shamu CE and Guy RK, Reporting data from high throughput screening of small molecule libraries, Nature Chemical Biology, 2007, 3(8): 438-441. doi.org/10.1038/nchembio0807-438.
`O=C(O)CCNC(=O)c1ccccc1`: the activity (max response) was 1.23%.
`COc1cc(C)c(/C=C/C(C)=C/C=C/C(C)=C/C(=O)O)c(C)c1C`: the activity (max response) is -22.4%.
As to `C=C1C(=O)O[C@H]2C[C@H](C)C(/C=C/C(C)=O)=CC[C@H]12`, the Potency was 15.8 µM (active).
In the case of `C=C1[C@H](OC(=O)/C=C(\C)CC)C[C@@H](C(C)C)[C@@H]2[C@H]([C@@H](C)OC(C)=O)C(=O)C[C@@H]12`, the activity (max response) is 6.72%.
As to `Cc1[nH]c(C)c(Cl)c(=O)c1Cl`, the activity (max response) is 4.22%.
Take `C[C@H]1C[C@H](O)c2ccsc2S1(=O)=O`: the activity (max response) was 10.4%.
As to `CC[C@]12CCCN3CCc4c(n(c5ccccc45)[C@@](O)(C(=O)OC)C1)[C@@H]32`, the activity (max response) is 1.04%.
Consider `N[C@@H](Cc1c[nH]c2ccc(O)cc12)C(=O)O`, for which the activity (max response) is 10.6%.
Turning to `NC(=O)c1cn(Cc2c(F)cccc2F)nn1`, the activity (max response) is 10.9%.
`Cc1ccc(C2=Nc3ccc(Cl)cc3OC2)cc1`: the activity (max response) was -18.7%.
With `NC1(c2ccc(-c3nc4ccn5c(=O)[nH]nc5c4cc3-c3ccccc3)cc2)CCC1`, the Potency was 20.6 µM (active) and 17.8 µM (active).
In the case of `O=c1n(CCCN2CCN(c3cccc(Cl)c3)CC2)nc2ccccn12`, the activity (max response) is -1.77%.
In the case of `O=c1[nH]nc(Sc2ncc([N+](=O)[O-])s2)n1-c1ccc2c(c1)OCCO2`, the Potency was 17.8 µM (active).
As for `CCCCCN=C(N)N/N=C/c1c[nH]c2ccc(OC)cc12`, the Potency is 13 µM (active).
`O=C(Nc1cccc(C(F)(F)F)c1)c1cccc2cc(Oc3cc(CO)ncn3)ccc12`: the activity (max response) is 9.86%.
On the same count and under the same terms, as for `CN1CCCN=C1/C=C/c1cccs1`, the figure is 0.0735% and 9.48%.
Take `Cc1c(F)cc2c(=O)c(C(=O)O)cn3c2c1CCC3C` (stereo not given): the activity (max response) was -2.48%.
`CC1(C)[C@@H](OC(=O)CCC(=O)O)CC[C@]2(C)[C@H]3C(=O)C=C4[C@@H]5C[C@@](C)(C(=O)O)CC[C@]5(C)CC[C@@]4(C)[C@]3(C)CC[C@@H]12`: the activity (max response) was 2.49%.
`NNc1nncc2ccccc12`: the activity (max response) is 12.3% and -11.3%.
As for `O=c1[nH]cc(F)c(=O)[nH]1`, the activity (max response) was -6.36%.
For the compound `O=[N+]([O-])c1ccc(-c2nc(-c3ccc(F)cc3)c(-c3ccncc3)[nH]2)cc1`, the activity (max response) is -1.63%.
With `CS(=O)(=O)CCNCc1ccc(-c2ccc3ncnc(Nc4ccc(OCc5cccc(F)c5)c(Cl)c4)c3c2)o1`, the Potency was 18.4 µM (active) and 14.1 µM (active).
As to `CN1C(C(=O)Nc2ccccn2)=C(O)c2ccccc2S1(=O)=O`, the activity (max response) is -11.3% and -19.8%.
Same read-out and setting: in the case of `C[N+](C)(C)CC(O)CC(=O)[O-]` (stereo not given) it was -6.62%; in that of `O=C1c2c(O)cc(O)cc2OC(c2ccc(O)c(O)c2)C1O` (stereo not given), -4.92%.
For the compound `COc1cc2nc(N(C)CCCNC(=O)C3CCCO3)nc(N)c2cc1OC` (stereo not given), the activity (max response) is -10.5%.
With `COc1ccc(-c2cc3c(C)nc(N)nc3n(C3CCC(OCCO)CC3)c2=O)cn1` (stereo not given), the Potency is 1.12 µM (active).
With `COc1ccc2c(Oc3ccc(NC(=O)c4c(C)n(CC(C)(C)O)n(-c5ccccc5)c4=O)nc3)ccnc2c1`, the activity (max response) was -3.94%.
With `Cc1c(Cn2ccnc2)c2ccccc2n1CCC(=O)O`, the activity (max response) was 15.3%.
Same read-out and setting: in the case of `O=C([C@@H](Cc1cccc(C(F)(F)F)c1)NS(=O)(=O)c1cc(F)c2c(c1)CCNC2)N1CCCC1` it was -8.82%.
For `CO[C@H]1/C=C/O[C@@]2(C)Oc3c(C)c(O)c4c(O)c(c5c(nc6cc(C)ccn65)c4c3C2=O)NC(=O)/C(C)=C\C=C\[C@H](C)[C@H](O)[C@@H](C)[C@@H](O)[C@@H](C)[C@H](OC(C)=O)[C@@H]1C`, the Potency was 25.1 µM (active).
For the compound `CC(C)(C)NC(=O)[C@H]1CC[C@H]2[C@@H]3CC[C@H]4NC(=O)C=C[C@]4(C)[C@H]3CC[C@]12C`, the activity (max response) is -6.83% and 2.59%.
For the compound `CN1N=C(C(N)=O)CCC1=O`, the activity (max response) was 11.7%.
On the same count and under the same terms, in the case of `Cc1ccc(-c2nc(N)nc3c2nnn3Cc2cccc(CO[C@H]3CCOC3)n2)o1` it was -12.5%.
Consider `Cc1cc(C(=O)N2CCN(c3cccc(Cl)c3)CC2)n(-c2ccccc2)n1`, for which the Potency is 0.355 µM (active).
For the compound `OC1(c2ccccc2)CCNCC1`, the activity (max response) is 4.15%.
On to `CN1Cc2cc(C(=O)N3CCC(C4CCNCC4)CC3)ccc2NC(CC(=O)O)C1=O` (stereo not given), for which the activity (max response) is 10.5%.
For `CCCCN1C[C@H](O)[C@@H](O)[C@H](O)[C@H]1CO`, the activity (max response) was -2.93%.
Consider `N[C@H](C(=O)O)c1ccc(O)cc1`, for which the activity (max response) was 5.01%.
On the same count and under the same terms, in the case of `NC(=O)CCCCC1CCSS1` (stereo not given) it was 9.98%.
